Test results taken from PubChem BioAssay AID540276 (National Center for Advancing Translational Sciences (NCATS), 2011).
Screen size: about 300,000 compounds; about 5,400 (1.8%) were called active. Roughly 28% stayed inconclusive and do not appear here. This excerpt belongs to a sample that is enriched for actives. A number with no mark means an inactive call. Calls follow the shape of the full dose curve; tested in HEK293 cells.

assay: qHTS for inhibitors of binding or entry into cells for Marburg Virus; conditions: Marburg virus pseudotyped entry inhibition, cell reporter; series mostly up to 37.8 µM; activity change, negative = inhibition: at the top concentration
% is scaled to controls: 0 for no effect and ±100 for the full control effect; potency is read from the fitted curve at half-maximal effect.

| SMILES | activity change, negative = inhibition | Potency |
| --- | --- | --- |
| CCOc1ccc(C(O)Cc2nc3ccccc3n2C)cc1 (centres undefined) | 14.5% |  |
| CCOC(=O)C1CCN(c2nc3ccccc3nc2[C@@H](C#N)C(=O)OC(C)C)CC1 | -13.5% [at 46.1 µM] |  |
| C[C@]12CC[C@H](O)CC1=CCC1C2CC[C@@]2(C)C1CC[C@@H]2NC(=O)CCC(=O)O (some centres undefined) | 3.4% |  |
| c1cnc(NC2C3CC4CC(C3)CC2C4)nc1 (centres undefined) | -0.235% |  |
| Cc1nc(-c2ccc([N+](=O)[O-])cc2)c(-c2ccccc2)o1 | -2.14% |  |
| Cc1ccc(C)c(NC(=O)COC(=O)c2nn(C)c(=O)c3ccccc23)c1 | 11.2% |  |
| CN(C(=O)CCNC(=O)Cn1ccc2ccccc2c1=O)c1ccc(Br)cc1 | 23.6% [at 46.1 µM] |  |
| COc1ccc(/C=N/S(=O)(=O)c2ccccc2)cc1OC | -3.98% [at 14.2 µM] |  |
| CCc1ccc2oc(-c3ccc(N)cc3)nc2c1 |  | 5.17 µM (active) |
| CC(NS(=O)(=O)c1ccc(OCC(=O)N2CCCC2)cc1)c1ccccc1 (centres undefined) | 1.04% [at 46.1 µM] |  |
| COc1cccc(C(=O)N2CCCC(CCC(=O)NCc3ccc(F)c(F)c3)C2)c1 (centres undefined) | -21.9% |  |
| CCCN(C(=O)CSc1nnc(N)s1)c1c(N)n(Cc2ccccc2)c(=O)[nH]c1=O | -6.1% |  |
| c1ccc(C2c3[nH]c4ccccc4c3CCN2Cc2cccn2-c2cccnc2)nc1 (centres undefined) | -6.35% [at 46.1 µM] |  |
| CCOc1cc(/C=N/NC(=O)OC)ccc1OCCSc1ccc(Cl)cc1 | -35.7% |  |
| COc1ccc(CCNC(=O)c2c(C)nn(-c3ccccc3)c2Cl)cc1 | -21.4% |  |
| CCc1cccc(C)c1NC(=S)N(CCCN1CCN(C)CC1)Cc1cccs1 |  | 10 µM (active) |
| N#Cc1cccc(NC(=O)COC(=O)c2ccccc2C(=O)c2ccc(Cl)c([N+](=O)[O-])c2)c1 |  | 23.1 µM (active) |
| COc1cccc(CNCCc2c[nH]c3ccccc23)c1OCc1ccccc1F |  | 7.3 µM (active) |
| c1ccc2c(c1)C(=NC1CCCCC1)NC2=NC1CCCCC1 |  | 5.8 µM (active) |
| Cc1cc(Oc2ccccc2)nc(N2CCOCC2)n1 | 0.114% |  |
| COc1cc(/C=N/NC(=O)c2cccnc2)ccc1OC(=O)c1cccc(Br)c1 | 2.52% |  |
| O=C1c2cccc3c([N+](=O)[O-])ccc(c23)C(=O)N1CC1CCCO1 (centres undefined) |  | 23.1 µM (active) |
| COC(=O)C1(O)CC(C(C)C)=NN1C(=O)c1ccc(Cl)cc1 (centres undefined) | -1.26% |  |
| CN(C)c1ccc(CNC23CN4CN(CN(C4)C2)C3)cc1 | 5.15% [at 46.1 µM] |  |
| COc1cc(/C=C2\SC(=S)N(Nc3ncc(C(F)(F)F)cc3Cl)C2=O)cc(OC)c1OC | -9.7% |  |
| NS(=O)(=O)c1cccc(NC(=O)COC(=O)c2cc([N+](=O)[O-])ccc2N2CCCC2)c1 | -19.3% |  |
| COc1cc(OC)cc(-c2c(-c3cccs3)c3cc(-c4ccc(OC)cc4F)ccc3n2C)c1 | -2.74% |  |
| COc1ccc(CCNC(=O)COC(=O)c2ncc(Cl)c(Cl)c2Cl)cc1OC | -3.32% |  |
| COc1ccc(COC(=O)c2ccc(Cl)c(S(=O)(=O)N3CCOCC3)c2)cc1F | -21.5% |  |
